# Results from ChEMBL document CHEMBL3988442, “University of Dundee, Small-Polar-MMV Screening Library” (2021).
# Among all 48,000 compounds or so, about 13,000 (27%) showed an effect of 50% or more. The list shows a part of the results.
# Tested on: Wolbachia pipientis
# Assay: Anti-Wolbachia Cell-Based Screen
# Assay type: functional
# Set-up: scale not given: in the data most compounds retested in dose-response had high values
# Settings: 5 µM
row,SMILES,Percent Effect
1,CCN(CC)CC(=O)N(C)C(c1cccc(F)c1)c1ccccn1 (stereo not given),97.45%
2,CC(c1ccon1)N(C)C(=O)C1CCN(C(=O)C2CCC2)CC1 (stereo not given),-1.254%
3,CCNc1ncc(C)c(-c2cnn(C)c2)n1,108.7%
4,O=C(NCC1CCOCC1)[C@@H]1C[C@@H]2CCN(Cc3ccco3)C[C@H]2O1.O=C(O)C(F)(F)F,-3.417%
5,Cc1noc(C2CCC3(CCN(C(=O)c4ncccn4)CC3)O2)n1 (stereo not given),110.9%
6,O=C(O)C(F)(F)F.O=C(c1ccc(O)cc1)N1C[C@@H]2OCCN(c3ncccn3)[C@@H]2C1,101.3%
7,Cc1cccc(CN2C(=O)CCC23CCN(Cc2nccn2C)CC3)n1,88.13%
8,CC(C(=O)N1CCCN(c2ncccc2C#N)CC1)n1cccn1 (stereo not given),0.5745%
9,O=C(NC1CCS(=O)(=O)c2ccccc21)c1cccs1 (stereo not given),3.993%
10,Cn1cc(-c2csc(CN3CCOCC3)n2)cn1,-11.66%
11,CCc1nnc2n1CCN(CCS(=O)(=O)c1ccccc1)C2,5.511%
12,c1cc(CN2CCc3nc(N4CCOCC4)nc(NC4CC4)c3C2)co1,2.456%
13,CNC(=O)c1cccc(CCNS(C)(=O)=O)c1,-1.562%
14,CC(C)Cc1noc(CN(C)C2CCCC2)n1,-3.332%
15,N#Cc1ccc(N2CCC3(CCC(=O)N3CCN3CCCC3)CC2)nc1.O=C(O)C(F)(F)F.O=C(O)C(F)(F)F,111.3%
16,O=C1O[C@@H]2CN(Cc3cc4ccccc4s3)C[C@@H]2N1Cc1ccccn1,7.899%
17,Cc1cc(C2CCCN2C(=O)c2cc3c(s2)CCC3)on1 (stereo not given),4.731%
18,O=C(NCCCNCC1CNc2ccnn2C1)c1ccccc1 (stereo not given),-22.14%
19,CCc1noc(CN2CCCC2c2noc(C3CC3)n2)n1 (stereo not given),2.482%
20,CCc1ccc2c(c1)C(CCNC(=O)Cc1cccc(F)c1)C(=O)N2 (stereo not given),1.678%
21,COc1cccc(OCC(=O)N(C)c2cccnc2N(C)C)c1,85.27%
22,Cc1ccc(-n2ncc(C(=O)N3CCCC3c3cnn(C)c3)c2C)cc1 (stereo not given),102.1%
23,NC(=O)c1ccc(NC(=O)CCN2CCCC(N3CCCC3)C2)cc1 (stereo not given),-7.492%
24,CS(=O)(=O)N1C[C@@H]2COC[C@]2(C(=O)NCCc2cccs2)C1,-42.96%
25,COc1ccc(CN2CCC[C@H]2c2nc(-c3cncnc3N)no2)cc1,-2.568%
26,O=C(c1ccc(Cl)c(Cl)c1)N1CCCCC1C1OCCO1 (stereo not given),4.358%
27,CC(C)n1cnnc1Cn1c(=O)ccc2ccccc21,-18.72%

row,SMILES,Percent Effect
1,Cc1ccc(S(=O)(=O)N2CCn3nc(C)nc3C2)c(Cl)c1,0.9769%
2,Cc1cccc(C(=O)N2CCCC2)c1NCC(=O)NC(C)(C#N)C1CC1 (stereo not given),5.415%
3,Cc1cc2c(=O)n(CCSc3cnn[nH]3)cnc2s1,114.6%
4,Cc1cc(C)c2nc(CN3CCOC(CCO)C3)cc(O)c2c1 (stereo not given),-3.808%
5,CN(C)CCNC(=O)c1ccc(OC2CCN(CC3CC3)CC2)c(Cl)c1,3.166%
6,O=C(Nc1ccc2ncsc2c1)N1CCCN([C@H]2COC[C@@H]2O)CC1,-6.319%
7,COc1ncnc(N)c1CNCCc1ccc(-n2cccn2)cc1,93.72%
8,O=C(C1CCC1)N1CCC(=O)N(C2CC2)Cc2cc(F)ccc21,89.78%
9,Cc1ccn(Cc2nc(CC(C)C)no2)c(=O)c1,-2.116%
10,O=C(COc1ccc(Cl)cc1)Nc1cnc(N2CCOCC2)nc1,-3.73%
11,O=S(=O)(NCC(c1ccsc1)N1CCCCCC1)c1cccs1 (stereo not given),116.8%
12,NC(=O)CNC(=O)c1cc(Cn2cnc3ccccc32)[nH]n1,-4.781%
13,Cc1nn(C)c(Cl)c1C1CCCN1C(=O)c1csnn1 (stereo not given),106%
14,Cc1ccc(OCCC(=O)NCCCN2CCCC2=O)c(C)c1,-5.078%
15,CCOCCN1CCN(Cc2nnc(-c3ccco3)o2)CC1,1.125%
16,CCOc1ccc(CNC(=O)N2CCCC(CO)C2)cc1F (stereo not given),1.945%
17,c1cnc(N2CC3(CCN(C4CCOC4)CC3)c3ccccc32)nc1 (stereo not given),13%
18,COC(=O)[C@@H]1Cc2c[nH]c3cccc(c23)[C@H](CC(C)C)N1,-15.46%
19,CC(NC(=O)c1cccnc1N(C)C)c1ccccc1Br (stereo not given),9.946%
20,Cc1noc(-c2c[nH]nc2C2CCCN2C(=O)c2ccccc2)c1C (stereo not given),143.3%
21,O=C1CC[C@H]2CN(c3ncc(F)cn3)CC[C@H]2N1CCc1ccccc1,-8.563%
22,CCOc1ccc(C(=O)N2CCCCC2Cn2nc(C)cc2C)cn1 (stereo not given),118.2%
23,O=C(Nc1ccc(-c2ccn[nH]2)cc1)C1CCCN(Cc2ccoc2)C1 (stereo not given),1.932%
24,CCN1CCN(Cc2c(C3CCCC3)[nH]c3ncccc23)CC1,101.4%
25,COc1cc(NC(=O)Cn2ccc3sc(C)cc3c2=O)cc(OC)c1,-10.49%
26,CCN(C(=O)Cc1ccc(NC(=O)NC2CC2)cc1)c1ccccc1,-0.9902%
27,CN(CCCNC(=O)Nc1ccc(C#N)cc1)CC(F)(F)F,3.488%

row,SMILES,Percent Effect
1,Cc1ccc2c(c1)SCC(=O)N2CC(=O)N1CCCC1c1nccs1 (stereo not given),15.48%
2,CC(=O)N1CCCN(Cc2nnc(C(C)(C)C)o2)CC1,-4.735%
3,O=S(=O)(CC1CCCCC1)NCc1ccc(O)nc1,-3.814%
4,CN1CCc2nc(C3CCCN(S(=O)(=O)N4CCCC4)C3)ncc2C1 (stereo not given),92.03%
5,Cc1nc(C)c(C(=O)NCC(c2ccccc2Cl)N2CCOCC2)s1 (stereo not given),6.115%
6,Cc1ccc(CC(=O)NCC(O)c2cc(Cl)cc(Cl)c2)cn1 (stereo not given),3.357%
7,NC(=O)C1CCN(C(=O)Cn2nc(-c3ccccc3)oc2=O)C1 (stereo not given),-8.478%
8,Cc1ccc2nc3n(c2c1)[C@@H](CNCc1nccs1)COC3,-1.407%
9,CSc1nccn1-c1ccc(C(=O)NCC2CC2)cc1,114.7%
10,CN(Cc1cccnc1)[C@@H]1CN(Cc2ccccn2)[C@@H]2CCCO[C@H]12,150.6%
11,Cc1cccc(NC(=O)Cn2ncc(SCC(N)=O)c(Cl)c2=O)c1C,-8.805%
12,CC(C)c1nc2n(n1)CC(NCc1nc(-c3ccsc3)no1)CC2 (stereo not given),-1.114%
13,COCCC(=O)NCc1ccc(-c2ccccc2C(=O)O)nc1,88.43%
14,CCCN1CCc2[nH]cnc2C12CCN(C(=O)Cn1ccnc1C)CC2,-4.185%
15,CC(C)C[C@H](NC(=O)c1cc(-c2cccn2C)n[nH]1)C(N)=O,6.399%
16,O=C(NCc1nc[nH]n1)c1cc(COc2cccc(F)c2)[nH]n1,-19.41%
17,Fc1ccc(OCc2noc(CN3CCc4cncnc4C3)n2)cc1,-13.93%
18,CC(=O)N1CCN(c2cc(CCNC(=O)C(C)C)nc(C3CC3)n2)CC1,74.84%
19,Cc1nc2cc(C(=O)N3C[C@@H](NS(C)(=O)=O)[C@H](C(C)C)C3)ccc2[nH]1,-4.009%
20,CCN(CC)C(=O)Nc1ccc(C(=O)N(C)C)c(C)c1,-2.57%
21,O=C(NCC(O)c1ccc(F)c(F)c1)c1cccnc1O (stereo not given),-2.059%
22,Cn1cc(CN2C[C@@H]3CCCO[C@@H]3[C@H](NC(=O)CC3CC3)C2)cn1.O=C(O)C(F)(F)F,-5.365%
23,Cc1nc(NC(=O)COCC2CC2)ccc1Br,-7.033%
24,CCN(CC)CCNC(=O)c1cc(C(C)C)nc(N2CCCC2)n1,3.007%
25,Cc1csc(N2CCC(CCN3CCCC3=O)CC2)n1,99.55%
26,COCC1CC2(CCN(C(C)=O)CC2)CN1Cc1csc(C)n1.O=C(O)C(F)(F)F (stereo not given),-9.248%
27,COCCc1noc(-c2cn(CCc3ccccc3)nn2)n1,-16.95%

row,SMILES,Percent Effect
1,CN(C)c1ccc(C(=O)N2Cc3cnc(C(C)(C)C)nc3C2)cc1,19.06%
2,O=C1NCCCCC1NC(=O)N1CCc2ccccc21 (stereo not given),-9.694%
3,CC(O)CN1CCN(Cc2coc(-c3cccc(Cl)c3)n2)CC1 (stereo not given),-12.56%
4,O=C(c1cccn1Cc1cccs1)N1CCCC1Cn1cccn1 (stereo not given),4.58%
5,COc1ccccc1[C@@H]1CN(CC2CCC2)C[C@H]1C(=O)O,-30.09%
6,COc1ccc(CN2CCn3cc(Cn4cccn4)nc3C2)cc1.O=C(O)C(F)(F)F,-6.787%
7,Cc1nc(CN2CCN(C(=O)c3c(C)noc3C)CC2)cs1,-5.34%
8,O=S1(=O)NC(c2ccnc(N3CCCC3)n2)=Nc2ccccc21,149.4%
9,CC(C)C(=O)N1CCC2(CC1)NC(=O)c1ccccc12.Cl,-14.83%
10,CC(=O)N(C)CC(=O)NC1(c2ccc(F)cc2)CCCC1,-10.47%
11,CCc1ccc(C(NC(=O)CN(C)S(C)(=O)=O)C(C)(C)C)o1 (stereo not given),-2.175%
12,Cl.NC(=O)COc1ccc(CNCc2ccc(F)c(F)c2)cc1,-10.35%
13,Cc1occc1C(=O)NCC(=O)N1CCC(COc2ccccc2)CC1,1.262%
14,CC(C)(C)n1nnnc1CN(CCc1ccccc1)Cc1ccccc1,189.2%
15,CN(Cc1cscn1)C1CCCN(c2cccnn2)C1 (stereo not given),95.91%
16,COc1nn(C)cc1C(=O)NCC(=O)NCc1cccnc1,-2.836%
17,CC1CN(S(=O)(=O)c2cc(S(C)(=O)=O)ccc2Br)c2cccnc2O1 (stereo not given),-14.61%
18,COc1ccc(CNC2CCN(c3ccccc3)C2)c(OC)c1OC (stereo not given),-16.13%
19,Cc1cccc(S(=O)(=O)N2CCCc3c(c(=O)n(C)n3C)C2)c1,-4.559%
20,O=C(NCc1cnc2n1CCN(CC1CC1)CC2)C1CCC1,16.9%
21,CCn1cc2c(n1)C(COC)CN(Cc1ccccn1)C2 (stereo not given),-2.413%
22,CCNC(=O)NC1CCN(c2ccc(S(=O)(=O)CC)cc2)CC1,-0.338%
23,CC(C)N(C)C(=O)C1=NOC2(CCN(C(=O)c3ccc(Cl)cc3)C2)C1 (stereo not given),-15.34%
24,c1cncc(CN(CCCn2ccnc2)CC2CCOC2)c1 (stereo not given),114.4%
